We go through five compounds from PubChem BioAssay.

The nature of test [1]: optical density shifts of acrAB sulA E. coli – strain DRC41, OD650, 48 h, E. coli filamentation inducer project, primary screen (AID 1152).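 Note: E. coli MC1000 strain DRC41 lacking acrAB efflux pump and sulA.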 Particulars: higher = more signal, called active from +8 up or from −8 down.
The nature of test [2]: probe aLefty1 binding on compound microarray – biochemical, small-molecule microarray, 635/667 nm fluorescence, primary screen (AID 1153).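 Note: score merges spot fluorescence with signal-to-noise ratio from the scanned slide images.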 Particulars: higher = more signal.
Test [3] in a line: plasmodial surface anion channel blockers, osmotic lysis – cell-based, P. falciparum Indochina, OD700, 1 h, primary screen (AID 1154). The note with it: P. falciparum Indochina infected RBC osmotic lysis, higher = more signal, called active from +8 up or from −8 down.
Test [4] is described as follows: plasmodial surface anion channel blockers, osmotic lysis – cell-based, P. falciparum Indochina, OD700, 2 h, primary screen (AID 1155).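 Note: lysis reports solute entry through the parasite surface anion channel PSAC.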 Particulars: P. falciparum Indochina infected erythrocytes, higher = more signal, called active from +8 up or from −8 down.
The nature of test [5]: changes in parasitized red cell lysis, either direction – P. falciparum Indochina, OD700, 3 h, PSAC antagonist project, primary screen (AID 1156). Particulars: P. falciparum-infected erythrocytes, osmotic lysis, higher = more signal, called active from +8 up or from −8 down.
Test [6] is described as follows: plasmodial surface anion channel blockers, osmotic lysis – cell-based, P. falciparum Indochina, OD700, 18 h, primary screen (AID 1157). Particulars: P. falciparum Indochina infected erythrocytes, osmotic lysis OD700, 18 h; higher = more signal, called active from +8 up or from −8 down.
Test [7] in a line: S6 kinase pathway phospho-S6 level changes – cell-based, A549, cytoblot, luminescence, serum-stimulated, primary screen (AID 1158).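 Note: serum-stimulated A549 lung adenocarcinoma cells; signal is phosphorylated S6 detected by cytoblot immunostaining with HRP secondary.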 The note with it: 5 h, higher = more signal.
Test [8] has as its target NADPH oxidase 2 (Homo sapiens) (UniProt P04839). Nature of the test: compounds shifting NOX2 Amplex Red fluorescence – cell-based, HEK293-NOX2, PMA-stimulated, NOX inhibitor project, primary screen (AID 1159). Note: test concentration not given here. The note with it: 45 min, higher = more signal, called active from +8 up or from −8 down.
The target of test [9] is NADPH oxidase 4 (Homo sapiens) (UniProt Q9NPH5). The test is described as follows: compounds shifting NOX4 Amplex Red fluorescence – cell-based, HEK293-NOX4, tetracycline-induced, NOX inhibitor project, primary screen (AID 1160). Particulars: HEK293-NOX4, Amplex Red H2O2 fluorescence, 45 min; higher = more signal, called active from +8 up or from −8 down.
NADPH oxidase 4 (Homo sapiens), sequence (Q9NPH5 whole entry, looked up): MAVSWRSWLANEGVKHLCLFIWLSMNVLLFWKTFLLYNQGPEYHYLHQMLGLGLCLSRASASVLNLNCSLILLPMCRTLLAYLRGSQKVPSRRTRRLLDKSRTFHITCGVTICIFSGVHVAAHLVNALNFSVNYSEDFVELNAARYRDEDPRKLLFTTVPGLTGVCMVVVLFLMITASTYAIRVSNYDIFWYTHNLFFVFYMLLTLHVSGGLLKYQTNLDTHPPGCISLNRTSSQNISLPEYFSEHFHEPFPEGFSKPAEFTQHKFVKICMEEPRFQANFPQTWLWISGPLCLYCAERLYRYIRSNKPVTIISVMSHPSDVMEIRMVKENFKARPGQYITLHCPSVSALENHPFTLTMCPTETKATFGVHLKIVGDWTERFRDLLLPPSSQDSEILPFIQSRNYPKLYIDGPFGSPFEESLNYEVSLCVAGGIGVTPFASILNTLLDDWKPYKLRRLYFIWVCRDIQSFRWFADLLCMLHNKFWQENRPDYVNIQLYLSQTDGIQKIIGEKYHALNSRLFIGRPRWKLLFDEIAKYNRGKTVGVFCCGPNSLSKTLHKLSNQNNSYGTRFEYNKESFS
Test [10] concerns the target NADPH oxidase 5 (Homo sapiens) (UniProt Q96PH1). Nature of the test: compounds shifting NOX5 Amplex Red fluorescence – cell-based, HEK293-NOX5, NOX inhibitor project, primary screen (AID 1161). Particulars: HEK293-NOX5, ionomycin, 45 min, higher = more signal.
A short description of test [11]: compound effects on lung adenocarcinoma cell viability – A549, calcein-AM fluorescence, 48 h, basal, profiling panel (AID 1162). Note: test concentration not given here. Particulars: higher = more signal.
Test [12] can be described thus: compound effects on differentiated 3T3-L1 adipocyte viability – cell-based, 3T3-L1 adipocytes, calcein-AM fluorescence, 48 h, basal, profiling panel (AID 1163). Note: test concentration not given here. Particulars: 3T3-L1 adipocytes viability, higher = more signal.
Test [13] in a line: compound effects on hepatocellular carcinoma cell viability – HepG2, calcein-AM fluorescence, 48 h, basal, profiling panel (AID 1164). Note: test concentration not given here. The note with it: higher = more signal.
Test [14] can be described thus: compound effects on multiple myeloma cell viability – MM1S, calcein-AM fluorescence, 48 h, basal, profiling panel (AID 1165).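 Note: viability of MM1S multiple myeloma cells under basal unstimulated conditions; test concentration not given here.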 The note with it: higher = more signal.
Test [15] is described as follows: calcein-AM signal in unstimulated myeloma cells – cell-based, calcein-AM fluorescence, 48 h, PK04 Diversity Set, profiling panel (AID 1166).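 Note: cells grown under basal conditions without added stimulus; test concentration not given here.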 The note with it: RPMI8226 myeloma viability, higher = more signal.
Test [16] in a line: JC-1 mitochondrial signal, unstimulated HepG2 cells – cell-based, JC-1 fluorescence, 24 h, 100 nL compound, profiling panel (AID 1167). Note: test concentration not given here. Particulars: HepG2 mitochondrial potential, higher = more signal.
Test [17] is described as follows: JC-1 mitochondrial signal, unstimulated adipocytes – cell-based, JC-1 fluorescence, 3T3-L1 adipocytes, 24 h, 100 nL compound, profiling panel (AID 1168). Note: test concentration not given here. The note with it: JC-1 mitochondrial fluorescence, higher = more signal, called active from +8 up or from −8 down.
Test [18] in a line: JC-1 mitochondrial signal, unstimulated myeloma cells – cell-based, JC-1 fluorescence, RPMI8226, 24 h, 100 nL compound, profiling panel (AID 1169). Note: test concentration not given here. The note with it: JC-1 mitochondrial potential fluorescence, higher = more signal.
Test [19] can be described thus: JC-1 mitochondrial signal, unstimulated MM1S myeloma – cell-based, JC-1 fluorescence, 24 h, 100 nL compound, profiling panel (AID 1170). Note: test concentration not given here. Particulars: MM1S mitochondrial potential, higher = more signal.
Test [20] in a line: resazurin metabolic signal in A549 cells – cell-based, resazurin fluorescence, 24 h, PK04 Diversity Set, profiling panel (AID 1171). Note: test concentration not given here. The note with it: A549 viability, higher = more signal, called active from +8 up or from −8 down. Background: The colour change of resazurin is a common sign of viable cells or microbes.

The source made the active and inactive calls.

NADPH oxidase 5 (Homo sapiens), sequence (Q96PH1 whole entry, looked up): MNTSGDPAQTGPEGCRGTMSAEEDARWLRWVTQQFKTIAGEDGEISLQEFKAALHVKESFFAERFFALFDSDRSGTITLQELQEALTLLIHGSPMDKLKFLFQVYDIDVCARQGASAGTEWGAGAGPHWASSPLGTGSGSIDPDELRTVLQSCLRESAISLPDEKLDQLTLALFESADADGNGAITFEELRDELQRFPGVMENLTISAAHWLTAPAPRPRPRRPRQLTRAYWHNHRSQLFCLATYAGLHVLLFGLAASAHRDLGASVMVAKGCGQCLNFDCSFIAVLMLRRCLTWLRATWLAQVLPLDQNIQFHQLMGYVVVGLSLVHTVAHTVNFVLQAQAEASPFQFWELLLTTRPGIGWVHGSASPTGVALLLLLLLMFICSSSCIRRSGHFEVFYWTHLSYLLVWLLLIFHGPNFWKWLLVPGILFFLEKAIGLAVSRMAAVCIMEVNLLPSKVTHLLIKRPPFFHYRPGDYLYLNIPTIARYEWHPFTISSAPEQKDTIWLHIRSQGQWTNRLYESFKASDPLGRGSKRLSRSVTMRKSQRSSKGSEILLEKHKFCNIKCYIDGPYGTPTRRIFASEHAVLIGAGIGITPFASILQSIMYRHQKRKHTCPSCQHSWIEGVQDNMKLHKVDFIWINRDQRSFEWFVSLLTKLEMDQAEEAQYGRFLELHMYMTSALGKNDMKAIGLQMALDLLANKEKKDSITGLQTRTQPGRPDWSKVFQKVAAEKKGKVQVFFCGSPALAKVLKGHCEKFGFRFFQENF
NADPH oxidase 2 (Homo sapiens), sequence (P04839 whole entry, looked up): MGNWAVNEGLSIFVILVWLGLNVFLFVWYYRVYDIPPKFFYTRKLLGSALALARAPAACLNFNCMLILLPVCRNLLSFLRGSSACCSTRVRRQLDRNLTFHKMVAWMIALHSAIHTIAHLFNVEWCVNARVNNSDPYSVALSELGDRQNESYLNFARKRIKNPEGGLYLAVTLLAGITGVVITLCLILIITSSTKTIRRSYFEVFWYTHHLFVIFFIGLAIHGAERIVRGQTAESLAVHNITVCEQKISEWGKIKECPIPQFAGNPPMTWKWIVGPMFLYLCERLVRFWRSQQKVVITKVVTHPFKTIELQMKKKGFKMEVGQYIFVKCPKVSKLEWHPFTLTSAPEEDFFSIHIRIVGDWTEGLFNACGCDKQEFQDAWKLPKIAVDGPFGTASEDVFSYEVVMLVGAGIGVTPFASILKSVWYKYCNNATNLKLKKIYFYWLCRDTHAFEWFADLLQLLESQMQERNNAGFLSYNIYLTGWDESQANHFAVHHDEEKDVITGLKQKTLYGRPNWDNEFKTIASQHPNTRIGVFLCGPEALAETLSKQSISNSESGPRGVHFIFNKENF

For the compound `COc1ccc([Si](C)(C)[C@@H]2[C@@H](CC(=O)N3Cc4ccccc4C[C@H]3CO)O[C@]3(C(=O)N(Cc4ccc(N5C(=O)c6cccc7cccc5c67)cc4)c4ccccc43)[C@H]2C)cc1`, the z-score is -0.967 (inactive) in [1]; 3.62 (inactive) in [3]; 1.49 (inactive) in [4]; -0.149 (inactive) in test [5]; 0.694 (inactive) in test [6]; -0.297 in [7]. For the same compound, the z-score in test [8] was 0.878 (inactive); in test [9], 0.929 (inactive); in test [10] it was 2.03; in test [11], 0.396; in [12], 0.885; in [13] it was 0.355. The z-score in [14] is -2.78; in test [15] it was -0.705; in test [16], 1.15; in test [17] it was -0.0452 (inactive); in test [18] it was -0.0572; in test [19], 0.893. In addition, the z-score in test [20] was -0.787 (inactive). Further, the composite z-score in test [2] was 0.0391.

On to `C=CC[C@@H](OC(=O)Nc1ccc(OC)cc1)c1ccc(O)c(F)c1`, for which the z-score in [1] is 0.111 (inactive); in [3], 2.93 (inactive); in [4] it was -0.0384 (inactive); in [5], -1.12 (inactive); in test [6], -0.113 (inactive); in test [7] it was -0.386. Moreover, the z-score is -6 (inactive) in [8]; -2.91 (inactive) in test [9]; -3.48 in test [10]; -1.78 in test [11]; 0.379 in test [12]; -2.39 in test [13]. Besides, the z-score is -2.15 in [14]; -2.51 in test [15]; -3.67 in test [16]; -1.37 (inactive) in test [17]; 0.122 in test [18]; -1.07 in [19]. Moreover, the z-score in [20] is -0.747 (inactive). In test [2], this compound yielded a composite z-score of 0.109.

Consider `O=C1C2C=CC(C(O)C3CC=CCC3)N(Nc3ccccc3)C2C(=O)N1c1ccccc1` (stereo not given), for which the z-score in test [1] is -1.5 (inactive); in test [3], 3.38 (inactive); in [4], -0.228 (inactive); in test [5] it was 1.53 (inactive); in test [6], -1.33 (inactive); in test [7], 0.879. Also, the z-score in test [8] is -3.1 (inactive); in test [9] it was -4.95 (inactive); in test [10], -6.07; in test [11], -1.05; in test [12] it was -0.0629; in test [13], -1.2. Moreover, the z-score in test [14] was -1.13; in test [15], -1.14; in [16], -2.47; in [17], -0.858 (inactive); in [18] it was 0.173; in test [19], -1.02. The z-score in [20] was -0.728 (inactive). The composite z-score in test [2] was 0.663.

Take `COc1ccc([Si](C)(C)[C@@H]2[C@@H](CC(=O)N(CCO)Cc3ccccc3)O[C@]3(C(=O)N(Cc4cccc(N5CCCCC5=O)c4)c4ccccc43)[C@H]2C)cc1`: the z-score in test [1] was 0.152 (inactive); in test [3] it was 4.33 (inactive); in test [4], 1.85 (inactive); in test [5] it was 0.422 (inactive); in test [6], 1.14 (inactive); in test [7] it was 1.19. The z-score in test [8] was 0.609 (inactive); in test [9], 1.28 (inactive); in test [10], 3.58; in [11], -1.2; in test [12] it was 0.579; in [13] it was -2.56. Further, the z-score in test [14] is -1.43; in test [15], -3.89; in test [16], 0.56; in test [17], 1.15 (inactive); in [18], -0.654; in test [19], -1.26. Moreover, the z-score in test [20] was -1.6 (inactive). This compound returned a composite z-score in test [2] of 0.527.

Turning to `Cc1ccc(S[C@]2(C(=O)NCC(F)(F)F)CC(=O)N(Cc3cc(C(F)(F)F)cc(C(F)(F)F)c3)[C@@H]2c2ccc(CO)cc2)cc1`, the z-score was -0.415 (inactive) in test [1]; 1.74 (inactive) in test [3]; 0.594 (inactive) in test [4]; -0.573 (inactive) in [5]; 0.501 (inactive) in test [6]; -0.488 in [7]. The z-score in test [8] was -0.0338 (inactive); in test [9], 0.0959 (inactive); in test [10], 0.496; in [11], 0.0806; in test [12], -0.547; in test [13] it was 0.643. The z-score in [14] was -0.783; in test [15], -0.759; in [16], -0.693; in [17], -0.658 (inactive); in [18] it was 0.213; in [19] it was -0.299. For the same compound, in [20], the z-score is -0.45 (inactive). Also, the composite z-score in test [2] is -0.146.
